# Laboratory results from PubChem BioAssay AID588579 (National Center for Advancing Translational Sciences (NCATS), 2011).
# The whole screen tested about 400,000 compounds, of which about 2,200 (0.55%) were called active. Entries that show only a call come without a potency. About 1% were inconclusive and are not listed. This excerpt belongs to a sample that is enriched for actives. Unmarked numbers belong to inactive results. Calls come from the whole dose curve; as a rule, active = well fitted inhibition curve with a large enough effect; inconclusive = small, poorly fitted or top-dose-only effect, or another doubt; inactive = no such curve, though single readings can be large or run the other way.
# Target: DNA polymerase kappa (Homo sapiens) (UniProt Q9UBT6)
# Test: qHTS for Inhibitors of Polymerase Kappa
# Conditions: purified Pol kappa, fluorescent DNA synthesis assay, 10 min; series mostly up to 107 µM
# How it was run: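 Here, compound and 10 nM enzyme are combined for 15 min at room temperature; adding 50 nM substrate (final) starts DNA synthesis, tracked by fluorescence at 0 and 10 min against buffer-only wells.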
# Potency is the fitted concentration of half-maximal effect.
# DNA polymerase kappa (Homo sapiens), sequence (Q9UBT6 whole entry, looked up): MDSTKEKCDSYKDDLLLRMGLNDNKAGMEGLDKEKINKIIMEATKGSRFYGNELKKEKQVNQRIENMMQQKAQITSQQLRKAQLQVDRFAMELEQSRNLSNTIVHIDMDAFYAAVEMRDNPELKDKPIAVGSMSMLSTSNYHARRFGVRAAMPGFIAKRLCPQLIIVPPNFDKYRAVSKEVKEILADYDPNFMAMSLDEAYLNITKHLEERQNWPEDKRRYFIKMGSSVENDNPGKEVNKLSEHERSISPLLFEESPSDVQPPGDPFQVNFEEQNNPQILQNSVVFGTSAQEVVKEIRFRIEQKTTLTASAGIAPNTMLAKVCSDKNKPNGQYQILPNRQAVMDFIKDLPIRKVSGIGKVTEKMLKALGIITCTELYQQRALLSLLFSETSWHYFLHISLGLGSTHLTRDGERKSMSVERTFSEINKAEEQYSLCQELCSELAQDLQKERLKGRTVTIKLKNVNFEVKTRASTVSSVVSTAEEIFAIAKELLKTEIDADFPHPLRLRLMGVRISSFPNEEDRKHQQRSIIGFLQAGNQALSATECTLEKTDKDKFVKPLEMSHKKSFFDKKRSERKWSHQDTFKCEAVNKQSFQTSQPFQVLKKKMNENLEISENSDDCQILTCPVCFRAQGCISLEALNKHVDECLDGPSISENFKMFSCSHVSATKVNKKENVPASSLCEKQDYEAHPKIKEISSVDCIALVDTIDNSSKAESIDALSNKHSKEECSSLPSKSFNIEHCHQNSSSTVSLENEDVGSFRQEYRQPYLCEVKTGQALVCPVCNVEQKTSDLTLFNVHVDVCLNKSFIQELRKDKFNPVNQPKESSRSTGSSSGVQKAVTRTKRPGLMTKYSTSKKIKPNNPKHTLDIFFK
Structure (SMILES),Potency,"activity, negative = inhibition"
CC(C)[C@H](CO)Nc1nc(Nc2cc(N)cc(Cl)c2)c2ncn(C(C)C)c2n1,,-6.51% [at 19.4 µM]
COCCNc1ncnc2ccc(-c3cccnc3)cc12,inactive,
Nc1ccc2nc3c(=O)[nH]c(=S)[nH]c3nc2c1,2.24 µM (active),
CC(C)(C)c1ccc(C(=O)C[n+]2cccc3cc(Cl)ccc32)cc1,inactive,
COc1ccc(OCc2n[nH]c(=S)n2N)cc1,inactive,
COCOc1cc(O)c(C(=O)/C=C/c2ccc(OCOC)c(OCOC)c2)c(OCOC)c1,inactive,
Cc1noc2ncnc(NCc3ccccc3Cl)c12,inactive,
C(=Nc1ccc(/C=C/c2ccnc3ccccc23)cc1)Nc1ccc(/C=C/c2ccnc3ccccc23)cc1,inactive,
NC(=O)C[n+]1cccc(C(N)=O)c1,inactive,
COc1ccc(Nc2cc(C(=O)NCCCN(C)c3ccccc3)c3ccccc3n2)c(OC)c1,inactive,
CN1CCCC1CCO[C@@](C)(c1ccccc1)c1ccc(Cl)cc1 (stereo partly drawn),inactive,
COc1ccccc1-n1c(=S)[nH]c2c(sc(=S)n2-c2ccc(C)cc2C)c1=O,inactive,
O=C(/C=C/c1ccco1)NC(=S)Nc1ccccc1Br,50.1 µM (active),
COc1ccc(CNc2ncnc3ccc(-c4cccnc4)cc23)c(OC)c1,inactive,
Cn1c(=O)c2ccccc2n(CC(=O)Nc2ccc3c(c2)OCCO3)c1=O,inactive,
c1ccc(CSc2nnc(-c3ccco3)c(-c3ccco3)n2)cc1,20 µM (active),
N#C/C(=C\c1ccc(O)c(O)c1)C(N)=O,10 µM (active),
SCc1nc2ccc(Cl)cc2[nH]1,inactive,
COC(=O)[C@@H]1CC2=CC(=O)CC[C@]2(C)[C@@]23O[C@@H]2C[C@@]2(C)[C@@H](CC[C@@]24CCC(=O)O4)[C@H]13,,-3.54% [at 60.1 µM]
CCOC(=O)C1C/C(=C\C(C)=O)c2cccc(C(F)(F)F)c2O1 (stereo not drawn),inactive,
NCCC(=O)c1ccccc1N,,1.11% [at 19.4 µM]

Structure (SMILES),Potency,"activity, negative = inhibition"
N#Cc1cccc(-c2nc3cnc(N4CCNCC4)nc3n(C3CC3)c2=O)c1,inactive,
Oc1ccc2c(c1)OCC1c3cc4c(cc3OC21)OCO4 (stereo not drawn),inactive,
N#Cc1ccc(CN2CCCC3(CCN(C(=O)c4ccco4)CC3)C2)cc1,inactive,
CS(=O)(=O)N1CCC2(CCN(c3ccncc3)CC2)CC1,inactive,
Cc1ccc(/C=C/C(=O)OCC(=O)NCc2ccc(Cl)cc2)o1,inactive,
c1ccc2c(Nc3ccncc3)nc(-c3ccoc3)nc2c1,28.2 µM (active),
OCCC(O)CO (stereo not drawn),inactive,
CCOc1ccc(C(=O)N2CCN(CCc3ccccn3)CC2)cc1,inactive,
CCOc1ccc(CNC(=O)c2cc(-c3ccc(Cl)s3)nc3ccccc23)cc1,inactive,
OC(CBr)C[n+]1cccc2cc(Br)ccc21 (stereo not drawn),inactive,
COc1ccc(Br)cc1/C=N/Nc1ccc(S(=O)(=O)Nc2ccccc2C(=O)O)cc1[N+](=O)[O-],39.8 µM (active),
Cc1ccc(C)c(Nc2nnc(-c3ccc(C)c(S(=O)(=O)N4CCCCC4)c3)c3ccccc23)c1,79.4 µM (active),
O=C(Nc1ccccc1)c1ccccc1OCc1ccccc1,inactive,
O=C1/C(=C\c2ccc([N+](=O)[O-])cc2)CS(=O)(=O)C/C1=C/c1ccc([N+](=O)[O-])cc1,79.4 µM (active),
CC(C)c1ccc(Cn2c(COc3ccccc3)nc3ccccc32)cc1,inactive,
CCc1ccccc1NS(=O)(=O)c1ccc2nc(-c3ccccc3)[nH]c2c1,inactive,
N#Cc1ccc[n+](CC(=O)c2ccc(F)cc2)c1,inactive,
C[C@@H]1O[C@@H](OC[C@H]2O[C@@H](Oc3c(-c4ccc(O)cc4)oc4cc(O)cc(O)c4c3=O)[C@H](O)[C@@H](O)[C@@H]2O)[C@H](O)[C@H](O)[C@H]1O,inactive,
CC(=O)CC(c1ccccc1)C1C(=O)Oc2ccccc2C1=O (stereo not drawn),,-4.26% [at 60.1 µM]
CC(=O)Nc1ccc(S(=O)(=O)NC2(C(F)(F)F)C(=O)NC(C)=C2C#N)cc1 (stereo not drawn),79.4 µM (active),
CC1(C)CC(=O)c2cc(C(=O)NCc3ccccc3)c(=O)[nH]c2C1,inactive,

Structure (SMILES),Potency,"activity, negative = inhibition"
Cc1ccccc1-c1ccc(C(=O)O)s1,inactive,
Fc1ccc(Cl)cc1-c1nc(Nc2ccncc2)c2nccnc2n1,inactive,
Cc1cccc(NC(=O)CSc2nc(-c3ccco3)cc(C(F)(F)F)n2)c1C,inactive,
CC(C)(C(=O)NO)c1ccccc1,inactive,
CN(C)c1cccc2ccccc12,inactive,
CC1C(O)CC2C(C(=O)O)=CO[C@@H](O[C@H]3OC(CO)C(O)C(O)C3O)C21 (stereo partly drawn),inactive,
CN(C(=N)N)c1ccc(/C=C2\C=Cc3ccccc32)cc1,inactive,
Cc1nc2cnc(Oc3cccc(Cl)c3)nc2n(C2CC2)c1=O,inactive,
CC(=O)Oc1c2c(c3c(c1CC=C(C)C)O[C@@]14C(=CC5CC1C(C)(C)OC4(C/C=C(\C)C(=O)O)C5=O)C3=O)OC(C)(CCC=C(C)C)C=C2 (stereo partly drawn),31.6 µM (active),
Cc1cccc(C(=O)NC(=S)N2CCN(c3ccc([N+](=O)[O-])cc3)CC2)c1,inactive,
NNc1nnc(NN)c2ccccc12,,2.28% [at 19.4 µM]
C[C@H]1CCC[C@@]2(C)CCCC[C@]12O,inactive,
O=C(c1ccncc1)N1CCC2(CCN(Cc3cc(C(F)(F)F)cc(C(F)(F)F)c3)CC2)CC1,inactive,
CCc1c2c(nc3ccc(O)cc13)-c1cc3c(c(=O)n1C2)COC(=O)[C@]3(O)CC,,8.42% [at 60.1 µM]
O=C(CSc1nc(O)c(Cc2ccccc2)c(=O)[nH]1)Nc1nc2c(s1)CCCC2,inactive,
N#Cc1ccc[n+](CC(=O)c2ccc(O)c(O)c2)c1,0.891 µM (active),
COc1cc(NS(=O)(=O)c2ccc3c(c2)OCC(C(=O)N2CCCC2)O3)cc(OC)c1 (stereo not drawn),inactive,
CCN(c1ccc(Cl)cc1)S(=O)(=O)c1nnc(NC(=O)c2ccco2)s1,inactive,
Brc1ccc(C2=NCCC(c3ccccc3)O2)cc1 (stereo not drawn),inactive,
CCc1ccc(NC(=O)C2CCCN2S(=O)(=O)c2ccc3nc(-c4ccccc4)[nH]c3c2)cc1 (stereo not drawn),89.1 µM (active),
CC(C)c1ccc(Nc2nnc(SCC(=O)c3nnc(-c4ccccc4)o3)s2)cc1,79.4 µM (active),
